# Experimental data taken from ChEMBL document CHEMBL3988442, “University of Dundee, Small-Polar-MMV Screening Library” (2021).
# The whole screen tested about 48,000 compounds, of which about 13,000 (27%) showed an effect of 50% or more. The list shows a part of the results.
# Tested on: Wolbachia pipientis
# Experiment: Anti-Wolbachia Cell-Based Screen
# Assay type: functional
# Parameters: scale not given: in the data most compounds retested in dose-response had high values
# Conditions: 5 µM
row,SMILES,Percent Effect
1,CC(C)CN1C(=O)CO[C@@H]2CN(C(=O)CC(F)(F)F)C[C@H]21,-4.787%
2,O=C(c1cccc(CNCC2CNc3ccnn3C2)c1)N1CCCC1 (centres undefined),2.865%
3,Cc1ccc(C(=O)N2CCCCC2CNC(N)=O)s1 (centres undefined),-21.76%
4,CC(C)Cc1cc(C(=O)NCCn2nc3ccccn3c2=O)[nH]n1,-3.6%
5,CN(C)CCN(Cc1ccc(Cl)cc1)C(=O)c1ccncc1,-4.798%
6,COc1c(C)cnc(CN(C)C(=O)c2cccc(NC(N)=O)c2)c1C,7.754%
7,CCCc1nc(C)cc(N2CCNC(C(=O)Nc3ccc(C)nc3)C2)n1 (centres undefined),-5.575%
8,Cc1ccc(S(=O)(=O)N2CC(C)Oc3ncccc32)c(C)c1 (centres undefined),-17.54%
9,CC1CN(C(=O)c2cc(=O)[nH]c3ccc(F)cc23)CCO1 (centres undefined),4.129%
10,CC(C(=O)Nc1ccc(N2CCCC2)nc1)n1cccn1 (centres undefined),93.36%
11,Nc1cc2c(nn1)CCN(C(=O)c1ccccc1Oc1cccnc1)C2,-10.76%
12,OCc1cc2ccccc2nc1N1CCCC1,4.126%
13,Cc1cnc(CNC(=O)[C@@]23CCO[C@@H]2CCN(c2ncccn2)C3)cn1,105.8%
14,COc1nccnc1-c1cc(NC2CCNCC2)nc2[nH]ccc12,-9.475%
15,Cc1cnn(C2CN(CC(=O)NCC3(c4ccccc4)CC3)C2)c1,-47.8%
16,CN(C)Cc1ccnc(C2CN(Cc3nccs3)CCO2)n1 (centres undefined),100.5%
17,c1nc2c(c(C3CCOC3)n1)CCN(Cc1ccoc1)CC2 (centres undefined),7.2%
18,CCCc1nnc(NCc2ccc(OC)c(C#N)c2)o1,-5.74%
19,O=C(O)C(F)(F)F.O=C(c1ccccn1)N1CC[C@H]2[C@H]1CCN2S(=O)(=O)C1CC1,-10.64%
20,O=C(NCc1cccnc1)N1CCC2(CC(=O)N(c3ccsc3)C2)C1.O=C(O)C(F)(F)F (centres undefined),89.85%
21,COc1cc(F)ccc1CC(=O)N1CC[C@H]2C(=O)NCCO[C@H]2C1,-55.09%
22,Cc1cc(CN(C)C(=O)NC2CCS(=O)(=O)C2)no1 (centres undefined),4.321%
23,Cc1nnc([C@@]23CCO[C@@H]2CCN(S(C)(=O)=O)C3)o1,-9.969%
24,COCC1N(C(=O)Nc2ccccc2)[C@H]2CC[C@]1(O)CC2 (some centres undefined),103.1%

row,SMILES,Percent Effect
1,CN1C(=O)CCN(C(=O)C2CCCCC2)c2ccccc21,-31.28%
2,CCN1CCNC(=O)C12CCN(S(=O)(=O)c1ccc(F)cc1)CC2,-6%
3,CCc1ncc(C(=O)N2CCC(O)(CN3CCOCC3)C(C)(C)C2)cn1 (centres undefined),21.42%
4,CCOCCCNCc1cc(O)c2cc(C)ccc2n1,-26.14%
5,O=C(NC1CCCN(c2ccccc2Cl)C1)c1nc(=O)[nH][nH]1 (centres undefined),109.8%
6,Cc1ccc2c(n1)N(CC1CC1)CCN(C(=O)NC1CC1)C2.O=C(O)C(F)(F)F,-6.473%
7,Cc1ccc([C@@H]2CN(S(=O)(=O)c3cccs3)C[C@H]2N(C)C)cc1,-8.469%
8,COCc1nc(C(=O)N2CCCC2c2c(C)nn(C)c2C)cs1 (centres undefined),3.792%
9,CC(C)Cc1nnc(NCc2ccsc2)o1,-5.765%
10,CS(=O)(=O)CCC(=O)Nc1cc(F)ccc1OCC1CCCO1 (centres undefined),92.36%
11,Cn1cc(C[C@H]2[C@H](O)CCN2C(=O)C2CCOCC2)cn1,-4.576%
12,Cc1ccc(N2CCCC3(CCN(C(=O)C4CC4)C3)C2)nn1 (centres undefined),2.415%
13,CN(C)c1ccc(CNc2cncc(-n3cccn3)n2)cc1,6.951%
14,CN(C)c1nc(N)nc(CN2CCCC(c3ccccc3)CC2)n1 (centres undefined),-22.19%
15,C[C@H]1CN(C)C[C@@]12COCCN(C(=O)Cc1ccccc1)C2.O=C(O)C(F)(F)F,7.732%
16,O=C(O)C(F)(F)F.O=C([C@H]1C[C@H]2OCC[C@H]2N(C(=O)c2ccncc2)C1)N1CCCC1,-2.024%
17,CC(C)Cn1ncc2cc(C(=O)N(C)Cc3cccc(O)c3)cnc21,-1.61%
18,CCCNC(=O)Cn1c(C)nn(C(C)(C)C)c1=O,-1.553%
19,Cc1cc(C)n(CC2CCCN2C(=O)c2cc[nH]n2)n1 (centres undefined),9.629%
20,Cc1cc(C2CCCN2c2ncc(C(N)=O)cc2Cl)no1 (centres undefined),-5.991%
21,CC(C)Nc1ncccc1C(=O)NCc1ncc[nH]1,7.716%
22,CC(C)[C@@H]1CN(S(=O)(=O)Cc2ccccc2)C[C@H]1NS(=O)(=O)N(C)C,-33.69%
23,Cc1nc(CN2CCCC(CCc3ccccc3C)C2)c[nH]1 (centres undefined),4.75%
24,N#Cc1ccc(SCCCO)c(F)c1,-3.443%

row,SMILES,Percent Effect
1,CC(C)N1C(=O)C[C@H]2[C@@H]1CCN2C(=O)c1ccco1,-5.125%
2,CC(C)c1cnc(N2C[C@H](CO)C[C@H](CN3CCOCC3)C2)nc1,-10.14%
3,CN(C)C(=O)CCC[S+]([O-])Cc1ccc(F)c(F)c1 (centres undefined),-13.45%
4,CSc1ccc(C(=O)C2CCCN(C(=O)CCCn3cncn3)C2)cc1 (centres undefined),89.8%
5,Cc1ccc(N2CCO[C@H]3CN(Cc4cc(C)on4)CC[C@H]3C2=O)cn1.O=C(O)C(F)(F)F.O=C(O)C(F)(F)F,-4.354%
6,COc1cc(-c2cccc3c2OC(CN)C3)cc(OC)c1OC (centres undefined),1.955%
7,NCCO[C@H]1C[C@@H](O)C12CCN(C(=O)CCOc1ccccc1)CC2,-12.3%
8,O=C(Nc1ccnn1C1CCCC1)c1ccc(NC2CC2)nc1,-4.734%
9,Cc1ccc(CC(=O)N2C[C@@H](CN(C)C)[C@@H](CO)C2)cc1C,-3.019%
10,Cc1ccc2c(ccn2CCC(=O)NC[C@@H]2CCCN3CCCC[C@H]23)c1,-8.382%
11,O=C(NCc1ccc(N2CCCC2)nc1)N1CCc2sccc2C1,-1.896%
12,O=C(NCC1CC1)[C@H]1CN(Cc2nccs2)C[C@H]2OCC[C@@H]12.O=C(O)C(F)(F)F,-15.61%
13,Cc1cnccc1CN(C)C(=O)c1cccc(CCC(C)(C)O)c1,0.1694%
14,Cc1cc(C(=O)N2CCN(c3nc4c(C(C)C)cccc4s3)CC2)on1,114.6%
15,CN1CCN(C2CCN(c3ccnc(-c4ccccc4)n3)CC2)C1=O,9.74%
16,Cc1nc2c(c(NCCc3nccs3)n1)CCN(CC1CC1)CC2,100.8%
17,O=S(=O)(CCN1CCCC1Cn1cncn1)c1ccccc1 (centres undefined),102.1%
18,O=C(NCCOc1cccc(Cl)c1)C1CC(=O)N(CC2CC2)C1 (centres undefined),-4.254%
19,O=C(NCc1cccc(F)c1)N1CCc2ncnc(NC3CC3)c2CC1,117.5%
20,Cn1cc(CCC(=O)N2CCCN(c3ncccc3C#N)CC2)cn1,89.9%
21,NC(=O)CCC(=O)N1CCc2[nH]nc(-c3ccc4c(c3)OCO4)c2C1,-2.811%
22,O=C(N1CCCC1)N1CCOCC2(CCN(Cc3cccs3)C2)C1.O=C(O)C(F)(F)F (centres undefined),119.1%
23,CS(=O)(=O)N1CCO[C@@H]2CN(C(=O)c3cccnc3)C[C@@H]2C1,94.69%
24,COCC(=O)N1CCC(c2n[nH]c3nccnc23)CC1,142.1%

row,SMILES,Percent Effect
1,CCS(=O)(=O)Nc1cnn(Cc2cccc(F)c2)c1,105.7%
2,CCn1ccnc1CN1CCN(C(C)C(=O)N2CCCC2)CC1 (centres undefined),111.2%
3,CN(C)CCN1CCCC12CCN(C(=O)c1cccn1C)CC2.O=C(O)C(F)(F)F.O=C(O)C(F)(F)F,-18.28%
4,Cc1nc(CN(C)C(=O)Nc2cnn(CC3CCCO3)c2)cs1 (centres undefined),-5.003%
5,Cc1cc(C(=O)N2C[C@@H](CN3CCOCC3)C[C@H](CO)C2)nc(C)n1,-2.252%
6,O=C(O)C(F)(F)F.O=C(c1cscn1)N1CC[C@@H]2[C@@H]1CCN2CC1CCOCC1,90.26%
7,CN1CCN(Cc2nc3ccccc3[nH]2)[C@H]2CS(=O)(=O)C[C@H]21,-11.18%
8,Cc1c(Cl)ccc2ccc(NC(CO)CO)nc12,-19.83%
9,CN(C)S(=O)(=O)N1CCCC(c2cccc(Cc3ccccc3F)n2)C1 (centres undefined),93.31%
10,COCC1CC2(CCN(Cc3ccc(C)o3)CC2)CN1C(C)C.O=C(O)C(F)(F)F.O=C(O)C(F)(F)F (centres undefined),100.3%
11,O=C(NCCN1CCCCCC1)c1coc(COc2ccc(F)cc2)n1,-5.25%
12,CCOc1nnc(CN(CC)CC(=O)NC(C)(C)C)s1,93.91%
13,CSc1ncc(CN2CC(Oc3c(C)cccc3C)C2)cn1,-6.082%
14,Cn1cccc1C(O)CNS(=O)(=O)c1ccccc1F (centres undefined),-11.88%
15,Cc1ccc(N2CCCC(NCc3cccc4c3OCCO4)C2)nn1 (centres undefined),17.19%
16,CC(C)c1cc(C(=O)N2CCC3(CCc4ccccc4C(=O)N3)C2)on1 (centres undefined),142.6%
17,Clc1ccc2nncc(N3CCCCC3)c2c1,-7.543%
18,O=C(CC1CCCC1)N1CCC(c2noc(-c3ccccn3)n2)CC1,138.8%
19,O=C(CCNc1ccc(Br)cn1)NCc1ccncc1,2.511%
20,CCOc1ncccc1CNC(=O)Nc1ccc(OC)c(OC)c1,124%
21,Cc1c[nH]cc1C(=O)N1CCN(Cc2nc(C(C)C)no2)CC1,-4.204%
22,NCc1ccc(N2CCN(c3ncccn3)CC2)c(F)c1,3.698%
